Key:
Experiment in all cases: log2 ratio of Biotin-Ahx-Ub-VS probe labelling (fragment/DMSO); higher = less target engagement (more negative = stronger competition), active = hit call of the paper (q ≤ 0.05, log2 ratio ≤ -1)
Details in all cases: compound concentration: 200 uM; treatment time: 3 h
USP19 = molecular target: T1, USP19 (UniProt O94966)
T1 sequence (whole entry): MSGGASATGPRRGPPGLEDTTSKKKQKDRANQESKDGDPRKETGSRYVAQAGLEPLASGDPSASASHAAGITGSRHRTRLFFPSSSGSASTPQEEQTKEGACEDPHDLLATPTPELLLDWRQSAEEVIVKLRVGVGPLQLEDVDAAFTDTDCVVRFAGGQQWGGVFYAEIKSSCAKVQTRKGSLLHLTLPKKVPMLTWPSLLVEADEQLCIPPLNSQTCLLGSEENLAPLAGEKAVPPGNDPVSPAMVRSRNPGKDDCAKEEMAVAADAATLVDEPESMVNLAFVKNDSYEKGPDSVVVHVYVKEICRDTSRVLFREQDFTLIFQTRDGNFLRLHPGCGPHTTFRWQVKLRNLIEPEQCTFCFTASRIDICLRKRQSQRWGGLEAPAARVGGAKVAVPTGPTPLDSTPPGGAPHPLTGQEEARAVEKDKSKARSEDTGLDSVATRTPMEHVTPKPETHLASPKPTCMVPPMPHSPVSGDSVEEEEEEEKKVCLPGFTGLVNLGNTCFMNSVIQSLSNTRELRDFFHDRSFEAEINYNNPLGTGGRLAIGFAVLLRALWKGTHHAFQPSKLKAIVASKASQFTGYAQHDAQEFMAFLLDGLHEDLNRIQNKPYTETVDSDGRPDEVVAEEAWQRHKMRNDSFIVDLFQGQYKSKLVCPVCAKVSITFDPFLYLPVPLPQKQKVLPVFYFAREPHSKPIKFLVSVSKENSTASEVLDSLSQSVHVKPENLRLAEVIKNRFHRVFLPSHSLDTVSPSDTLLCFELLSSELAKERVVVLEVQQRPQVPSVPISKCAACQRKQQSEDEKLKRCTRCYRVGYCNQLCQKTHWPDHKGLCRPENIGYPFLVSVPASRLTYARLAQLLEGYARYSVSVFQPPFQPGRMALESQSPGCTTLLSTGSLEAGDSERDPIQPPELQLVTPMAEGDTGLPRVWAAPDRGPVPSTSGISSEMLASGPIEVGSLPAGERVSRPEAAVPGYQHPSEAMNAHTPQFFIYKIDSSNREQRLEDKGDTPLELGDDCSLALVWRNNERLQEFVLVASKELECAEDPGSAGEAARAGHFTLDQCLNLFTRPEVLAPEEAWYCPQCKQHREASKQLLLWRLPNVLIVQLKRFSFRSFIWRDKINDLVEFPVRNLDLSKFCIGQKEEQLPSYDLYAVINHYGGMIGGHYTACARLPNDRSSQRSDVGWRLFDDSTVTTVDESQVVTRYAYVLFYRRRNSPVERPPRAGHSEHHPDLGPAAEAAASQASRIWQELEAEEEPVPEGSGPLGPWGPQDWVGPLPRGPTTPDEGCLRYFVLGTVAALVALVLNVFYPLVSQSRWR
Procedure, shortened: (§1)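 Labelled DUBs from HEK293T lysate were NeutrAvidin-enriched, digested with LysC and trypsin, and run by diaPASEF LC-MS/MS. Before that, each 495 µg sample in Tris/CHAPS/IGEPAL buffer with protease inhibitors was treated in triplicate with fragment at 200 µM or vehicle for 3 h, then with Biotin-Ahx-Ub-VS at 0.5 µM final for 1 h. Values are average log2 ratios of fragment over vehicle by unpaired t-test, based on global-median-normalised Spectronaut label-free quantities from proteins with ≥2 unique peptides.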

USP24 = USP24 (UniProt Q9UPU5)
USP24, sequence (Q9UPU5 whole entry): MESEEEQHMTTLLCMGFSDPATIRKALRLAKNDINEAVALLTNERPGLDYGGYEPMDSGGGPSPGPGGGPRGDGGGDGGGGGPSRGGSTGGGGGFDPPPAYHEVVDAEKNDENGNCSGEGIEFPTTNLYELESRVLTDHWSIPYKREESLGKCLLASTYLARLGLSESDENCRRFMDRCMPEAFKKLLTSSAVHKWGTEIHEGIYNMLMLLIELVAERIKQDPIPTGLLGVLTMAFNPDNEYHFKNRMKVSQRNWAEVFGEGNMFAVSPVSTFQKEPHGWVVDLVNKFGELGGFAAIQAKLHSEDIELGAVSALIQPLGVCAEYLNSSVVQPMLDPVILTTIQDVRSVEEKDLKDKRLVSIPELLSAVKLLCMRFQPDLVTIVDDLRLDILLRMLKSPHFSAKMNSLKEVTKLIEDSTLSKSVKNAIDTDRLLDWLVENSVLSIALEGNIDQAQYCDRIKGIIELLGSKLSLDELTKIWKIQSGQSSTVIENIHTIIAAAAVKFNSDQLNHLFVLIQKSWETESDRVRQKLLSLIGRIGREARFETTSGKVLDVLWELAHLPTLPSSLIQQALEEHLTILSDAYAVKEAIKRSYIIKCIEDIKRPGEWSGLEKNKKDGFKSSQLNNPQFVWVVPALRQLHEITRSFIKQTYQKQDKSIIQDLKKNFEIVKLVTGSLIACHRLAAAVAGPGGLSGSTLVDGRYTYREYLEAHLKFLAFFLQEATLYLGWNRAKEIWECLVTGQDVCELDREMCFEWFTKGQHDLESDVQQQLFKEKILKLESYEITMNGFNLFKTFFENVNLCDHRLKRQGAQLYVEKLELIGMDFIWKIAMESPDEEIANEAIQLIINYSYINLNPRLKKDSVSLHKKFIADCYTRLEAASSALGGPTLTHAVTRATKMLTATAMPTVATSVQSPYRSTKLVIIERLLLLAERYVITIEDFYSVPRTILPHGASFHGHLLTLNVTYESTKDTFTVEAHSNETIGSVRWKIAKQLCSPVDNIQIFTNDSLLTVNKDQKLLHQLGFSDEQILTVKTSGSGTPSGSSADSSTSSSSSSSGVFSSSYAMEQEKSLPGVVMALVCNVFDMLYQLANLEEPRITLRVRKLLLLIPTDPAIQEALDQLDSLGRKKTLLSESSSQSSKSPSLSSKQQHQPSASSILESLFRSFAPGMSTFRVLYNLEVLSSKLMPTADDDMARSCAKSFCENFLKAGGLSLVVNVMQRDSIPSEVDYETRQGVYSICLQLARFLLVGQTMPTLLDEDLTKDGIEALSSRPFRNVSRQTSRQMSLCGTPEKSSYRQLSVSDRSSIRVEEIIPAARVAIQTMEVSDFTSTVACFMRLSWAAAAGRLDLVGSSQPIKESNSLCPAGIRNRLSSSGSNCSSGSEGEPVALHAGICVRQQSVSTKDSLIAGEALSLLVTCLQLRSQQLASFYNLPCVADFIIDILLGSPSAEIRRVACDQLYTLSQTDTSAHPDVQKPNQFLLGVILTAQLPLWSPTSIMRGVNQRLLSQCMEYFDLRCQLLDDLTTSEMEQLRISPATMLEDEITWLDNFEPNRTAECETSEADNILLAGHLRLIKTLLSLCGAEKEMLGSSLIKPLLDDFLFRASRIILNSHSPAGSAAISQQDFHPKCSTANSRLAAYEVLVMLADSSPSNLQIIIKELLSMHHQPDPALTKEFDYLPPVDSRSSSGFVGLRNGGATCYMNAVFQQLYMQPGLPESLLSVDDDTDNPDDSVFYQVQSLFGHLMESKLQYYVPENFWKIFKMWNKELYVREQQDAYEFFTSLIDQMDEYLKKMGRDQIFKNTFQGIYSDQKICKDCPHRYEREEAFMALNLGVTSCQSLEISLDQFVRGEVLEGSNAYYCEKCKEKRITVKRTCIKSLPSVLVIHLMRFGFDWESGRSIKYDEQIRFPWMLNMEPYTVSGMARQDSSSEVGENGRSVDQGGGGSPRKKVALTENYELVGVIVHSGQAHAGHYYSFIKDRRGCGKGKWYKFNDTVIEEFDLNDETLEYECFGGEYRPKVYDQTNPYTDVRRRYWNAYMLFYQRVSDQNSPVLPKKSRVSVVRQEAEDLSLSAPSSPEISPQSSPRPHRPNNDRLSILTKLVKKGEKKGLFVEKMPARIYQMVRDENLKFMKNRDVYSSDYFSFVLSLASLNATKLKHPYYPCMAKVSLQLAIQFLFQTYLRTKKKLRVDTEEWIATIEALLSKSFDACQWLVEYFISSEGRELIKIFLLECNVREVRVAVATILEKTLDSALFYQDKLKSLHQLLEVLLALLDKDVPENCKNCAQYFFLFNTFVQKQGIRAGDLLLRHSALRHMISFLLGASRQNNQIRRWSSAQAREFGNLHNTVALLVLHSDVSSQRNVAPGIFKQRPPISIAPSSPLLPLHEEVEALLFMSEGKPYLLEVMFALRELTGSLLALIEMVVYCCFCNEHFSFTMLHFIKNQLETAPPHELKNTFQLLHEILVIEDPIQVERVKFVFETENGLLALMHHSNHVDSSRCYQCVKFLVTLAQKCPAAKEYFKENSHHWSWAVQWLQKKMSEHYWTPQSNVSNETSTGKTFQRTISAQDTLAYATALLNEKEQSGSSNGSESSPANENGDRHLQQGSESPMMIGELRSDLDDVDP
Procedure, shortened: as §1

USP25 = molecular target: T2, USP25 (UniProt Q9UHP3)
T2 sequence (whole entry): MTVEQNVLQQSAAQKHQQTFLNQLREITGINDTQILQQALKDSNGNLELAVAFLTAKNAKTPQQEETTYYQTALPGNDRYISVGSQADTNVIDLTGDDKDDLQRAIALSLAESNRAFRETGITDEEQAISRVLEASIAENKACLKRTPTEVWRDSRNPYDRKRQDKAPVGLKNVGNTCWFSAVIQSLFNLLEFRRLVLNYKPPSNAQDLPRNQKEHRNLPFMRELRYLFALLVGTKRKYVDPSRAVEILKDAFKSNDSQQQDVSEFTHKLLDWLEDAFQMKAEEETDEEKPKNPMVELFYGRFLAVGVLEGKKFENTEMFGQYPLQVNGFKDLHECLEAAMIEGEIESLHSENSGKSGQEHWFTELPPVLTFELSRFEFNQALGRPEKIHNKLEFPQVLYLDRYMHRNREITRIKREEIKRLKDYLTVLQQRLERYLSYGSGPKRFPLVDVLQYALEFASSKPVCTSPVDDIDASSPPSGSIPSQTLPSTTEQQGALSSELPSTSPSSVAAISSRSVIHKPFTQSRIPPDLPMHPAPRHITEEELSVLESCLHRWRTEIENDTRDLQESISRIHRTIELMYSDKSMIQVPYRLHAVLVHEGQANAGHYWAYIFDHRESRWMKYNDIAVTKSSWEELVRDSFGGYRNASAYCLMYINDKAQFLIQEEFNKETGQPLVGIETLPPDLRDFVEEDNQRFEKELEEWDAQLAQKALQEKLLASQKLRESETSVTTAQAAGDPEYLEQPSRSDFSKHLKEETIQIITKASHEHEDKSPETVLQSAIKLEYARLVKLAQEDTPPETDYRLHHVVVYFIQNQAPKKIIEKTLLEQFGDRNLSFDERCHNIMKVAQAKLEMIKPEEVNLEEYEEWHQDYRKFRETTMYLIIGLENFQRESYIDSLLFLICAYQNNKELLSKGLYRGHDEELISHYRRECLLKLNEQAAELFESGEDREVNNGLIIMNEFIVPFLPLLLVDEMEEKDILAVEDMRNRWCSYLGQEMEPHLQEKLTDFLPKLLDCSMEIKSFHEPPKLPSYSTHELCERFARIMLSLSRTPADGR
Procedure, shortened: as §1

USP28 = molecular target: T3, USP28 (UniProt Q96RU2)
T3 sequence (whole entry): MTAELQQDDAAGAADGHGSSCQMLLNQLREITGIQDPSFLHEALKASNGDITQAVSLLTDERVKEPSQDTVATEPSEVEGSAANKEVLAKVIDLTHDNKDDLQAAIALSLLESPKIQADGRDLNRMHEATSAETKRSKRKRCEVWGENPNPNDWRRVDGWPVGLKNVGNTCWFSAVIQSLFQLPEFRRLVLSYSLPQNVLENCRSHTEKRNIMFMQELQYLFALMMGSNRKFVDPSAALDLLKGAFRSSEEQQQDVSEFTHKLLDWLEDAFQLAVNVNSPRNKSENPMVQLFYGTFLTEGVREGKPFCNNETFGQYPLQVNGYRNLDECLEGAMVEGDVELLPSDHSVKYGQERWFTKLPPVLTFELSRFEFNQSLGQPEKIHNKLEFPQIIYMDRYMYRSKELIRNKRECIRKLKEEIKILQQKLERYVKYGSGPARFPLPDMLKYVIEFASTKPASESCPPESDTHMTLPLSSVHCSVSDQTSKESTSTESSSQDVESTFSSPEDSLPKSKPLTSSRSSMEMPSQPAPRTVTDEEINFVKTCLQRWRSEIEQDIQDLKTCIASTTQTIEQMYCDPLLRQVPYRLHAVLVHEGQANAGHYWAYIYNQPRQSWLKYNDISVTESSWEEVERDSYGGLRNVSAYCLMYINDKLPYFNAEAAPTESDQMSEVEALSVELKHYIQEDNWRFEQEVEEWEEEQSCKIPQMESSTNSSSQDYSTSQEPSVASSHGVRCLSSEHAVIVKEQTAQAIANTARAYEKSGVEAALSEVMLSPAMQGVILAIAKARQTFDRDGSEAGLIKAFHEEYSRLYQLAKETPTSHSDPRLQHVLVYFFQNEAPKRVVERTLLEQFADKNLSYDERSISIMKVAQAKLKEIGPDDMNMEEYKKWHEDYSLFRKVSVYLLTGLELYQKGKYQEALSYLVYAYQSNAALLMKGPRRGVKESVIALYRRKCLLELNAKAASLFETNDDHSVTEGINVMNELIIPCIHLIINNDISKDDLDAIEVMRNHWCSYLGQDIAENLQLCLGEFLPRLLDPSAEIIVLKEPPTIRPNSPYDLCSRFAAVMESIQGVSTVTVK
Procedure, shortened: as §1

Measured: log2 ratio of Biotin-Ahx-Ub-VS probe labelling

CNC(=O)Cn1cc(NC(=O)CCl)cn1
inactive: USP19 -0.0937 | USP24 -0.146 | USP25 -0.172 | USP28 -0.486

Source: the supplement of paper PMC11732987, “Enantioselective OTUD7B fragment discovery through chemoproteomics screening and high-throughput optimisation” (Communications Chemistry, 2025)
